Screening data (PubChem)
ALOX12 inhib = 12-hLO (ALOX12) enzyme inhibition; Potency, µM (top dose mostly 57.1 µM), hits mostly inhibitors; AID 1452; 150,000 tested, 0.12% active; purified 12-hLO, xylenol orange hydroperoxide absorbance; P18054; active means well fitted curve in the direction sought with a large enough effect; inconclusive means small, poorly fitted or top-dose-only effect, or another doubt; inactive means no such curve, though single readings can be large; an effect the other way counts as inactive or inconclusive; further: nearly all actives have a fitted effect of over 55% in size
Target sequence (P18054 whole entry, looked up): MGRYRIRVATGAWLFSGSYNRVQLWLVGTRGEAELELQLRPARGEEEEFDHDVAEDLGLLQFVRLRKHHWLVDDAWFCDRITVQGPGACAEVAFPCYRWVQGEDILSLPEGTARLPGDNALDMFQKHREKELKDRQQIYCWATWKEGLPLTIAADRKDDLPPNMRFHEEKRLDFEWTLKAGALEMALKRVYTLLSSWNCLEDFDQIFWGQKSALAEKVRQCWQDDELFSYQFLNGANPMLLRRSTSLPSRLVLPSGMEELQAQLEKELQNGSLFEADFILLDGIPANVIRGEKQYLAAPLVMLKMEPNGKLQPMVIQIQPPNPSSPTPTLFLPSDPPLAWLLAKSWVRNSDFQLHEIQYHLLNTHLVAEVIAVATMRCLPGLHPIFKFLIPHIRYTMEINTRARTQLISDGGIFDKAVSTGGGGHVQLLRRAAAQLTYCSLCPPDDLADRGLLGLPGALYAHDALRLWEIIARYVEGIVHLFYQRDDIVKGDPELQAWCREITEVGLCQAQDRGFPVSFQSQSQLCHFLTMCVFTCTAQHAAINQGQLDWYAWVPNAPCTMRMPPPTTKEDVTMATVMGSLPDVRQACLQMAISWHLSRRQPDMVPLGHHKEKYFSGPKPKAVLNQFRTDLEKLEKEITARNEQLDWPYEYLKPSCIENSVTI
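Hydroperoxide formation by human 12-lipoxygenase from 40 uM arachidonic acid was followed colorimetrically via ferric-xylenol orange complex, using the 573/405 nm absorbance ratio. Enzyme concentration was 150 nM, with 30 min reaction at room temperature.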
PNC assembly inh = inhibitors of perinucleolar compartment assembly; 140,000 tested, 3.1% active; activity change (PNC), negative = inhibition, % at 10 µM; PC3M PTB-GFP, PNC prevalence imaging, 16 h; stronger effect = lower value;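 active means readout at or below -70, meaning at least 70% loss of cells showing the perinucleolar compartment, a nuclear body marking cancer cells; inconclusive means readout between -30 and a set limit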
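Compounds are pinned in duplicate onto adhered PC3M cells stably expressing GFP-tagged PTB and incubated 16 h at 37 C. Cells are then fixed, nuclei stained with Hoechst, and PNC-positive cells counted.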
IMPase Li inh = membrane-permeable IMPase blocker, potentiated with lithium; AID 1457; 210,000 tested, 0.35% active; Potency, µM (top dose mostly 59.4 µM), usual class: inhibitors; CHO-M1 cells, IP1 TR-FRET (IP-One), carbachol + lithium; active means well fitted curve in the direction sought with a large enough effect; inconclusive means small, poorly fitted or top-dose-only effect, or another doubt; inactive means no such curve, though single readings can be large; an effect the other way counts as inactive or inconclusive;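 further: IP1 builds up when IMPase is blocked and the TR-FRET signal falls; nearly all actives have a fitted effect of over 50% in size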
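CHO cells stably expressing M1 receptor (2000/well, cultured 16–30 h) treated 30 min at 37C with compound plus low lithium. Cytosolic IP1 by TR-FRET (665/620 ratio and 620 channel) after 10 min lysis; AC50 by Hill fit.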
HPGD inh = blocks human HPGD enzyme activity; P15428; purified HPGD, NADH fluorescence kinetic, PGE2 substrate; Potency, µM, most hits filed as inhibitors; 150,000 tested, 4.3% active; AID 894
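NADH formation kinetics: reaction with 30 uM PGE2 and 1 mM NAD+ (final), 20 nM enzyme, Tris-HCl pH 8 with Tween 20, after 15 min compound preincubation at room temperature. Fluorescence change, last versus first of five reads.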
ALDH1A1 block = blocks purified human ALDH1A1 activity; P00352; Purified ALDH1A1, NADH fluorescence, propionaldehyde substrate; Potency, µM (series often up to 75.3 µM), usual class: inhibitors; 220,000 tested, 7.3% active; AID 1030
IMPase inh = membrane-permeable compound that blocks inositol monophosphatase | CHO-M1 cells, IP1 accumulation, HTRF TR-FRET ratio | inhibition (IP1 accumulation), % at 46.1 µM | 120,000 tested, under 10 active | AID 901; active means well fitted curve in the direction sought with a large enough effect in the signal ratio, not every such curve was filed as active; inconclusive means small, poorly fitted or top-dose-only effect, or a change in a side signal; inactive means no such curve, though single readings can be large or run the other way; the % refers to the signal ratio;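 further: cells stimulated with carbachol in lithium chloride buffer; higher means more IMPase inhibition seen as more IP1 and lower FRET ratio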
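In this qHTS, compounds (final up to 46 uM) act on CHO-M1 cells that are then activated through the M1 receptor with carbachol, in pH 7.4 buffer containing 50 mM LiCl, for 30 min. IP1 accumulation is quantified by the IP-One immunoassay.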
Hits are given with their value; [ ] = dose if it differs, or a comment. Rows were chosen to be rich in hits. Some 11% of all compounds tested hit in one or more screens of this group. Unless noted, the call rests on the fitted dose curve; in most records, active means well fitted inhibition curve with a large enough effect (not every such curve was filed as active); inconclusive means small, poorly fitted or top-dose-only effect, or another doubt; inactive means no such curve, though single readings can be large or run the other way.

CC(NC(=O)COC(=O)Cc1ccc(-c2ccccc2)cc1)c1ccccc1 (stereo unspecified) was read as ALOX12 inhib inactive, PNC assembly inh inactive, IMPase Li inh inactive, HPGD inh inactive and ALDH1A1 block inactive.
For FC(F)(F)c1cc(-c2ccco2)nc(NCc2cccs2)n1 the results were ALOX12 inhib inactive, PNC assembly inh inactive, IMPase Li inh inactive, HPGD inh inactive, ALDH1A1 block 8.9µM and IMPase inh inactive.
For CN1/C(=C\C(=O)c2cncc(Br)c2)C(C)(C)c2ccccc21 the results were ALOX12 inhib inactive, PNC assembly inh -84, IMPase Li inh inactive, HPGD inh inactive and ALDH1A1 block inactive.
O=C(/C(=N\Nc1ccc(Br)cc1)Sc1nnnn1-c1ccccc1)c1ccccc1 was read as ALOX12 inhib inactive, PNC assembly inh inactive, IMPase Li inh inactive, HPGD inh inactive and ALDH1A1 block 1.58µM.
`CC(C)C[C@H](NC(=O)c1[nH]cnc1C(=O)N[C@H](C)c1ccccc1)C(=O)OC(C)(C)C` gave IMPase Li inh inactive and ALDH1A1 block inactive.
`O=C(NC(=S)Nc1ccc(S(=O)(=O)Nc2nccs2)cc1)c1ccc(Br)o1` gave IMPase Li inh inactive and ALDH1A1 block 32µM.
`CO[C@@H]1/C=C\CC(=O)N[C@@H](C)C(=O)OC[C@@H](OC)[C@H](C)CCCC(=O)OC[C@H]1C` gave ALDH1A1 block inactive[13.5 µM].
Screening C=CCn1c(C)cc(C2=NNC(=NCc3ccccc3)SC2)c1C returned IMPase Li inh inactive and ALDH1A1 block inconclusive.
Screening CCOC(=O)c1c(C)n(-c2ccccc2)c2ccc(OC(=O)c3cccc(OC)c3OC)cc12 returned IMPase inh inactive.
CCOC(=O)CSc1nc2c(c(=O)[nH]c(=O)n2C)n1CCc1ccccc1 was read as ALOX12 inhib inactive, PNC assembly inh inconclusive, IMPase Li inh inactive, HPGD inh inactive, ALDH1A1 block inconclusive and IMPase inh inactive.
`C=CCn1c(SCC(=O)Nc2ccc3c(c2)OCCO3)nnc1-c1ccccn1` gave ALOX12 inhib inactive, PNC assembly inh -81, IMPase Li inh inactive, HPGD inh inactive, ALDH1A1 block inconclusive and IMPase inh inconclusive.
For O=c1cc(O)c2sc(Nc3ccc(F)c(Cl)c3)nc2[nH]1 the results were IMPase Li inh inactive and ALDH1A1 block 7.94µM.
For CCOC(=O)c1c(-c2ccc(Cl)cc2)cn2ccccc12 the results were ALOX12 inhib inactive, PNC assembly inh inactive, IMPase Li inh 28.2µM, HPGD inh inconclusive, ALDH1A1 block inconclusive and IMPase inh inactive.
`CN(C)C(CNC(=O)c1ccc2c(=O)n(-c3ccccc3F)c(=S)[nH]c2c1)Cc1ccccc1` (stereo unspecified) gave IMPase Li inh inactive and ALDH1A1 block 13µM.
For CC1=Nn2c(nnc2-c2n[nH]c3c2CCC3)SC1 the results were ALOX12 inhib inactive, PNC assembly inh inconclusive, IMPase Li inh inactive, HPGD inh inactive, ALDH1A1 block inactive and IMPase inh inactive.
Cc1cccc(CNc2ccnc(-c3ccc(C(=O)N(C)C)cc3)n2)c1 was read as ALOX12 inhib inactive, IMPase Li inh inactive, HPGD inh 8.9µM and ALDH1A1 block inconclusive.
For Cc1ccn2cc(CCNC(=O)CC(C)(C)C)nc2c1 the results were ALOX12 inhib inactive, PNC assembly inh -100.0, IMPase Li inh inactive, HPGD inh inconclusive, ALDH1A1 block inconclusive and IMPase inh inactive.
For COCCNC(=O)CN(CCc1ccccc1)S(=O)(=O)c1ccc(OC)cc1 the results were ALOX12 inhib inactive, PNC assembly inh inactive, IMPase Li inh inactive, HPGD inh inactive, ALDH1A1 block inconclusive and IMPase inh inactive.
`COC(=O)c1cc(S(=O)(=O)N2CCC(C)CC2)ccc1F` gave ALOX12 inhib inactive, PNC assembly inh inactive, IMPase Li inh inactive, HPGD inh inconclusive, ALDH1A1 block 28µM and IMPase inh inactive.
Screening CCOC(=O)c1ccc(-n2c(N)c(C(=O)NCc3ccco3)sc2=S)cc1 returned ALOX12 inhib inconclusive, PNC assembly inh inactive, IMPase Li inh inactive, HPGD inh 28µM, ALDH1A1 block 18µM and IMPase inh inactive.
Screening COc1ccc(CCNC(=O)CN2CCN(c3cccc(C(F)(F)F)c3)CC2)cc1 returned ALOX12 inhib inactive, PNC assembly inh inactive, IMPase Li inh inactive, HPGD inh inactive, ALDH1A1 block inactive and IMPase inh inactive.
Screening CCSc1nnc(NC(=O)C(C(F)(F)F)C(F)(F)F)s1 returned ALOX12 inhib inactive, PNC assembly inh inactive, IMPase Li inh inactive, HPGD inh 3.5µM, ALDH1A1 block 18µM and IMPase inh inactive.
For COc1ccc(CCNc2nc3c(c(=O)n(C)c(=O)n3C)n2Cc2ccc(F)cc2)cc1OC the results were IMPase inh inactive.
`Cc1ccccc1-c1cncnc1Nc1ccccc1` gave IMPase Li inh inactive and ALDH1A1 block inactive.
`CCOC(=O)c1c(C)[nH]c(C(C)=O)c1C` gave ALOX12 inhib inactive, PNC assembly inh inactive, IMPase Li inh inactive, HPGD inh inactive, ALDH1A1 block 8.9µM and IMPase inh inactive.
Screening COc1ccccc1N1CCN(c2nc(C)nc3c2oc2ccccc23)CC1 returned ALOX12 inhib inactive, PNC assembly inh -101.8, IMPase Li inh inactive, HPGD inh inconclusive, ALDH1A1 block inconclusive and IMPase inh inactive.
For O=C(Nc1ccc(N2CCN(C(=O)c3ccccc3)CC2)c(Cl)c1)c1ccc(Br)o1 the results were ALOX12 inhib inactive, PNC assembly inh inconclusive, IMPase Li inh inactive, HPGD inh inconclusive, ALDH1A1 block inconclusive and IMPase inh inactive.
O=c1[nH]c2cc(C(F)(F)F)c(N3CCOCC3)cc2n(CP(=O)(O)O)c1=O was read as ALOX12 inhib inactive[0.00818 µM], IMPase Li inh inactive, HPGD inh inactive and ALDH1A1 block inactive.
Screening CC(C)(C)NC(=O)NC(=O)CN1CCCCCCC1 returned IMPase Li inh inactive and ALDH1A1 block inconclusive.
For O=C(NC(=S)Nc1ccc(S(=O)(=O)Nc2nccs2)cc1)c1cccnc1 the results were IMPase Li inh inactive and ALDH1A1 block inconclusive.
CC(=O)Nc1ccc(S(=O)(=O)N2CCN(Cc3ccccc3[N+](=O)[O-])CC2)cc1 was read as IMPase Li inh inactive and ALDH1A1 block 22.4µM.
For Cc1ccc(-c2cc(C(F)F)n3ncc(C(=O)N4CCCc5ccccc54)c3n2)cc1 the results were ALOX12 inhib inactive, PNC assembly inh -100, IMPase Li inh inactive, HPGD inh inactive, ALDH1A1 block inactive and IMPase inh inactive.
O=C(O)CCCNS(=O)(=O)c1ccc2ccccc2c1 was read as ALOX12 inhib inactive, PNC assembly inh inactive, IMPase Li inh inactive, HPGD inh inactive, ALDH1A1 block 3.16µM and IMPase inh inactive.
For O=C(NC1CCCCC1)C(=S)NCc1ccccc1 the results were IMPase Li inh inactive and ALDH1A1 block inactive.
Screening CN(c1ccccc1)S(=O)(=O)c1ccc(C(=O)Nc2nccs2)cc1 returned ALOX12 inhib inactive, PNC assembly inh inactive, IMPase Li inh inactive, HPGD inh inactive, ALDH1A1 block inactive and IMPase inh inactive.
